Sfp inh = qHTS Assay for Inhibitors of Bacillus subtilis Sfp phosphopantetheinyl transferase (PPTase). 4'-phosphopantetheinyl transferase ffp (Bacillus subtilis), Q9F4F7. Biochemical Sfp PPTase activity, qHTS. Potency, µM, for the others: largest response in the series, negative = inhibition, actives largely listed as inhibitors. hit rate 3.5% among 310,000. AID 1490, 2009;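 also: the enzyme is Sfp with the accession as filed and its product quenches rhodamine fluorescence; 0% = enzyme reaction without inhibitor and -100% = no enzyme wells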
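Buffer: 50 mM Hepes-Na pH 7.6, 10 mM MgCl2, 0.01% Nonidet P-40, 0.01% BSA. Enzyme 15 nM, pre-exposed to compound 15 min; substrates then added and fluorescence change tracked over 30 min.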
HP1b binding inh = HTS for Inhibitors of HP1-beta Chromodomain Interactions with Methylated Histone Tails | hit rate 0.56% among 390,000 | Chromobox protein homolog 1 (Homo sapiens), P83916 | Potency, µM (titrated, usually from 114 µM), for inactives: top-dose activity change, negative = inhibition, actives largely listed as inhibitors | AlphaScreen HP1-beta / biotin-H3K9me3 peptide binding; also: nearly all actives have a fitted effect of over 70% in size
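Compound inhibition of the preformed complex between 50 nM HP1-beta and 50 nM biotinylated H3K9me3 peptide was read by AlphaScreen. Buffer was PBS pH 7.4 with 0.01% Tween-20. Incubations ran 30 min at room temperature, with 10 ug/mL donor/acceptor beads.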
BAZ2B block = qHTS Assay for Inhibitors of BAZ2B. Bromodomain adjacent to zinc finger domain protein 2B (Homo sapiens), Q9UIF8. AlphaScreen BAZ2B-H3K14Ac peptide displacement. Potency, µM (highest dose often 114 µM), without a hit: at the highest dose activity change, negative = inhibition, hits mostly inhibitors. hit rate 4.4% among 360,000. AID 504333, 2011; also: % is scaled to controls: 0 for no effect and ±100 for the full control effect; nearly all actives have a fitted effect of over 60% in size
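Compounds, titrated to a top concentration of 110 uM, were incubated 30 min at room temperature with preformed BAZ2B/acetyl-K14 H3 peptide complex (50 nM each). Proximity signal was measured by AlphaScreen after 20 min with beads.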
JMJD2A Tudor = qHTS Assay for Inhibitors of JMJD2A-Tudor Domain | Potency, µM (top dose mostly 114 µM), for the others: top-dose activity change, negative = inhibition, most hits filed as inhibitors | hit rate 4.4% among 390,000 | Lysine-specific demethylase 4A (Homo sapiens), O75164 | AlphaScreen JMJD2A-Tudor / H3K4me3 peptide binding | AID 504339, 2011; also: % is scaled to controls: 0 for no effect and ±100 for the full control effect; nearly all actives have a fitted effect of over 50% in size
Target sequence (O75164 whole entry, looked up, the tested form may be a part): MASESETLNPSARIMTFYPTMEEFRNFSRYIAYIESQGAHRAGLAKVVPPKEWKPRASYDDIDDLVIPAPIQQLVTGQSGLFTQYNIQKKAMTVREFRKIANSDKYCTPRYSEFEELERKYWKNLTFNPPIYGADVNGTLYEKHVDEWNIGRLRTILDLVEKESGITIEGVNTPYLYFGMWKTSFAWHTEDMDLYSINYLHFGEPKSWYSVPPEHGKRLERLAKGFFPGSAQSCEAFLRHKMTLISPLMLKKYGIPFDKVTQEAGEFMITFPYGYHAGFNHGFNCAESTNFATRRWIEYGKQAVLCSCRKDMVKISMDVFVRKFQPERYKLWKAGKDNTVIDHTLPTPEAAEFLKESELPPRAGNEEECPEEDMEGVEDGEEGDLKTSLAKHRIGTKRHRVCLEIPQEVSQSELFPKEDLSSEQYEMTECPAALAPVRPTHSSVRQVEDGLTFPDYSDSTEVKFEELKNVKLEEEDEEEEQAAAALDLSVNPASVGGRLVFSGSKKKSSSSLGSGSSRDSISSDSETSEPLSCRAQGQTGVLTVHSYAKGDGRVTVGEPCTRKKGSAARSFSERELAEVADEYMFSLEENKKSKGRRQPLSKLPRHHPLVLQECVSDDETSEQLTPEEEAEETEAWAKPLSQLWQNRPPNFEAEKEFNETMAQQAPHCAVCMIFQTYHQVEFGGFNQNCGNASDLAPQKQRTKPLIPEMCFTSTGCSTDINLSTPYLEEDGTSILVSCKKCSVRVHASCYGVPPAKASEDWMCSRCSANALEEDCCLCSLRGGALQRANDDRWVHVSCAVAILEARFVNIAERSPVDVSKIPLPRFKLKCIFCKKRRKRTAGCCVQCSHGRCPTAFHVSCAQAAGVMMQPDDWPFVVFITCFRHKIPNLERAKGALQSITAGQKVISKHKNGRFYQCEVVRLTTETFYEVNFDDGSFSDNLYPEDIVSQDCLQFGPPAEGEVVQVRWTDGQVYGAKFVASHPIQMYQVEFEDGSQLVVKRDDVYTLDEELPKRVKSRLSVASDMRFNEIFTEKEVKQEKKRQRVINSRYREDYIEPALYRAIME
ALOX12 inh = Primary qHTS assay for inhibitors of human arachidonate 12S-lipoxygenase (ALOX12): Round 2; purified 12hLO, xylenol orange hydroperoxide absorbance; hit rate 1.1% among 580,000; AID 1671190, 2021; Potency, µM (series often up to 108 µM), without a hit: at the highest dose activity change, negative = inhibition, hits mostly inhibitors; also: % is scaled to controls: 0 for no effect and ±100 for the full control effect
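Purified human 12hLO at 150 nM in 25 mM Hepes, 0.01% Triton X-100, pH 7.0, preincubated 15 min at room temperature with compound. Reaction started with 40 uM arachidonic acid, 30 min at room temperature. Hydroperoxide measured by Fe-xylenol orange, 573/405 nm absorbance ratio.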
G9a block = qHTS Assay for Inhibitors of Histone Lysine Methyltransferase G9a; Histone-lysine N-methyltransferase EHMT2 (Homo sapiens), Q96KQ7; G9a H3K9 monomethylation, AlphaScreen, 2 h; Potency, µM (series often up to 102 µM), for inactives: at the top dose activity, negative = inhibition, most hits filed as inhibitors; hit rate 8.8% among 350,000; also: % is scaled to controls: 0 for no effect and ±100 for the full control effect; nearly all actives have a fitted effect of over 75% in size
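Signal arises when biotinylated H3K9 peptide, once monomethylated, bridges streptavidin donor and antibody-captured acceptor beads. Enzyme at 20 nM was preincubated 15 min with test compounds; peptide 500 nM and SAM 20 uM then reacted for 2 h.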
Active calls of the source: *; u = inconclusive; x = no result shown; ! = repeats disagree; [ ] = remark or other dose. Shown are actives, neighbours in structure and some others; about 8.7% of the full set was active somewhere. Calls follow the shape of the dose curve; as a rule, active = well fitted curve in the direction sought with a large enough effect; inconclusive = small, poorly fitted or top-dose-only effect, or another doubt; inactive = no such curve, though single readings can be large; an effect the other way counts as inactive or inconclusive. Potency is read from the fitted curve at half-maximal effect.

SMILES	Sfp inh	HP1b binding inh	BAZ2B block	JMJD2A Tudor	ALOX12 inh	G9a block
COC(=O)c1ccc(N2C(=O)CC(Sc3n[nH]c(C)n3)C2=O)cc1 (stereo not drawn)	u	0%	0%	-3%[11.4 µM]	-1%	2µM*
O=C(CSc1nnc(NC(=O)c2cccc(F)c2)s1)NCC1CCCO1 (stereo not drawn)	2%	27%	-5%	-8%	415%	x
COC(=O)c1ccc(C2C(C(=O)c3ccco3)=C(O)C(=O)N2c2cc(C)on2)cc1 (stereo not drawn)	8%	20%	-39%	u	u	u
CCOC(=O)C1CCN(C(=O)Cc2ccc(N(Cc3ccccc3)C(=O)c3ccco3)cc2)CC1	x	x	x	x	-7%	x
Fc1cccc(NC(=S)Nc2cccnc2)c1	35µM*	16%	-31%	-5%[57.1 µM]	-3%	u
CC(c1ccc(S(C)(=O)=O)cc1)N(C)S(=O)(=O)c1cc(Cl)cc(Cl)c1 (stereo not drawn)	x	x	x	x	-4%	x
COc1cc(OC)cc(-c2nnc(Sc3ccc(C=O)cc3[N+](=O)[O-])o2)c1	1%	x	u	x	x	25µM*
COc1ccc(/C=C2\C(=O)ON=C2c2cccc([N+](=O)[O-])c2)cc1	56µM*	x	u	x	32µM*	18µM*
C/C(=N\Nc1ccc(Cl)cc1)c1ccncc1	-10%	0%	u	u	u	u
COc1ccc(C(=O)O)cc1NC(=S)NC(=O)C(c1ccccc1)c1ccccc1	-6%	11%	u	-16%	35µM*	-42%
O=C(COC(=O)c1cn(-c2ccccc2)nc1-c1ccccc1)Nc1ncc(Cl)cc1Cl	-17%	-4%	u	u	25µM*	-1%[12.7 µM]
CCCNC(=O)Cn1cccc1-c1nc(-c2ccc(F)c(Br)c2)no1	x	x	x	x	-7%	x
CCc1ccc(C2CC(=O)N3CN(Cc4ccccc4)CSC3=C2C#N)cc1 (stereo not drawn)	x	x	x	x	3.2µM*	x
Cc1ccc(NC(=S)NC2CCCCC2)cc1S(=O)(=O)N(C)C	-45%	-15%	-11%	-22%	u	40µM*
COc1ccc(-c2nnc(SCC(=O)Nc3cc(C)on3)n2C2CCCCC2)cc1	x	x	x	x	-15%	x
O=[N+]([O-])c1ccccc1/C=N/n1c(-c2ccccc2)n[nH]c1=S	-13%	-28%	u	8.9µM*	-1%	x
CC1CCCCC1NC(=O)CCCCCn1c(=S)[nH]c2ccsc2c1=O (stereo not drawn)	3%	34%	-1%	3%	0%	28µM*
Cc1cccc(C)c1NC(=O)Cn1nc(-c2cccs2)ccc1=O	x	x	x	x	0%	x
CN(C)S(=O)(=O)c1cccc(-c2nnc(SCCNCCO)n2-c2ccc(F)cc2)c1	-17%	21%	79µM*	50µM*	3%	u
Cc1ccc(CC(=O)N(C)Cc2ccsc2)cc1	x	x	x	x	13%	x
CCc1nnc(NC(=O)Cc2coc3ccc(C(C)C)cc23)s1	x	x	x	x	-27%	x
CN=C(c1ccc(C)cc1)n1c(=S)nc(-c2ccc(C)cc2)n(C)c1=S	-106%	u	-22%	7%[11.4 µM]	-12%	40µM*
COc1ccc(NC(=O)CN(C)C(=O)CCCc2c[nH]c3ccccc23)cc1	x	-5%	u	u	1%	45µM*
C=CCNC(=O)c1ccc(C2SCC(=O)N2Cc2ccccc2)cc1 (stereo not drawn)	2%	27%	-17%	-2%	0%	50µM*
CCCSS/C(CCO)=C(/C)N(C=O)Cc1cnc(C)nc1N	56µM*	x	x	x	x	u
SMILES	Sfp inh	HP1b binding inh	BAZ2B block	JMJD2A Tudor	ALOX12 inh	G9a block
COc1ccc(-c2nc3cnccc3o2)cc1NC(=O)c1ccccc1	x	x	x	x	16%	x
COc1cccc(-c2nc(N3CCCC3)c3ccccc3n2)c1O	-15%	-9%	u	u	-12%	x
Cc1ccc2occ(-c3nn[nH]n3)c(=O)c2c1	-12%	15%	50µM*	28µM*	u	u
O=C(COC(=O)c1ccccc1NC(=O)c1ccco1)Nc1ncc(Cl)cc1Cl	u	25%	-2%	-15%	u	u
O=C(O)c1nc(NCc2ccccc2)ncc1Cl	-10%	24%	-14%	-10%	0%	4%[2.33 µM]
Oc1ccc(-c2csc(-c3ccccc3)n2)cc1O	56µM*	u	56µM*	40µM*	7.1µM*	u
Cc1ccc(Cn2c(C3CCN(C(=O)c4cccc(C)c4)CC3)n[nH]c2=O)cc1	x	x	x	x	-1%	x
O=C(O)C(c1c(-c2ccccc2)[nH]c2ccccc12)N1CCN(Cc2ccccc2)CC1 (stereo not drawn)	x	x	x	x	-20%	x
CC(OC(=O)c1cc(=O)c2ccccc2o1)C(=O)Nc1ccc(N(C)C)cc1 (stereo not drawn)	x	16%	-2%	u	-29%	3.2µM*
Cc1cnc2c(S(=O)(=O)N3CCN(CC(F)(F)F)CC3)cccc2c1	x	x	x	x	-6%	x
O=C(CSc1nnc(-c2cccnc2)n1Cc1ccco1)c1ccc2ccccc2c1	-29%	-2%	0%	-33%	-8%	50µM*
COc1ccc(-n2sc3ccc(F)cc3c2=O)cc1	x	-5%	8.9µM*	11µM*	1.1µM*	0%[0.501 µM]
O=C(CCS(=O)(=O)Cc1ccccc1)N1CCN(Cc2ccccc2)CC1	12%	17%	11%	-10%	8%	50µM*
COc1cc(/C=C2/C(C)=C(C#N)c3nc(N)c(C#N)c(C)c32)ccc1OCC(=O)O	u	-24%	45µM*	-5%[11.4 µM]	u	x
Cc1cccc(C(=O)NCc2nc(C)cs2)n1	x	x	x	x	16%	x
Cc1cccc(NCc2cc(C(C)(C)C)c(O)c(C(C)(C)C)c2)c1	x	x	x	x	10µM*	x
CCN1CCN(C(=O)c2cccs2)CC1	x	x	x	x	-1%	x
COc1ccc(NC(=O)C2CC(=O)N(C(C)C)C2)cc1S(=O)(=O)N1CCCCC1 (stereo not drawn)	x	x	x	x	11%	x
Cc1cccc(N/N=C/c2ccc(C)s2)c1	-3%	-8%	u	u	-24%	u
CC1CC(C)(C)CC2(C1)NC(=O)N(CC(=O)N1CCN(S(=O)(=O)c3ccc(F)c(F)c3F)CC1)C2=O (stereo not drawn)	x	26%	x	20µM*	u	x
C[N+](CCOCc1ccccc1)(CCOCc1ccccc1)CCOCc1ccccc1	x	x	x	x	18µM*	x
N#Cc1ccc(C(=O)NCC2CCCCC2)cc1	13%	21%	1%	12%	-4%	50µM*
CC(C)c1nc2cc(NC(=O)c3n[nH]c(=O)c4ccccc34)ccc2o1	x	x	x	x	8%	x

Screening results as filed in PubChem BioAssay.
